Test results as given in PubChem BioAssay (Tox21).
Records with an inconclusive call do not appear. Entries that show only a call come without a potency. Values without a mark were called inactive. Calls of active or inactive are those of the source. Calls follow the shape of the full dose curve.

Experiment: p53 small molecule agonists, cell-based qHTS assay with rat liver microsomes (AID 1963578)
Conditions: HCT-116 p53RE-bla, beta-lactamase ratio, 16 h; series mostly up to 66 µM
Outline: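 Metabolic activation by rat liver microsomes and NADPH, each 0.5 mg/mL final, added right after compounds to p53RE-bla reporter cells (4,000/well, plated 5 h earlier). 16 h at 37 C, then LiveBLAzer substrate for 2 h at room temperature in the dark; fluorescence read-out.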

SMILES	Potency	activation
Oc1ccc2ccccc2c1	inactive	–
CCOC(=O)c1ccc(C2CCC(NC[C@H](O)COc3ccc(O)c(NS(C)(=O)=O)c3)CC2)cc1 (some centres not stated)	inactive	–
CCOC(=O)[C@@H](C)Oc1ccc(Oc2nc3ccc(Cl)cc3o2)cc1	inactive	–
COC(C(=O)O)c1ccccc1 (configuration not stated)	inactive	–
CS(=O)(=O)Nc1ccc([N+](=O)[O-])cc1Oc1ccccc1	inactive	–
CN(C)CC/C=C1\c2ccccc2COc2ccccc21	inactive	–
O=C(O)Cc1cc(I)c(Oc2ccc(O)c(I)c2)c(I)c1	inactive	–
Cn1c(N)nc2nc[nH]c2c1=O	inactive	–
Cc1c(Nc2ncccc2C(=O)O)cccc1C(F)(F)F	inactive	–
O=C(CS(=O)Cc1ccco1)NC/C=C\COc1cc(CN2CCCCC2)ccn1 (configuration not stated)	inactive	–
O=P(c1ccccc1)(c1ccccc1)c1ccccc1	inactive	–
Oc1ccc(N=Nc2ccccc2)cc1	inactive	–
O=S(c1cc(Cl)cc(Cl)c1O)c1cc(Cl)cc(Cl)c1O	inactive	–
CN(CCCN1c2ccccc2CCc2ccccc21)CC(=O)c1ccc(Cl)cc1	inactive	–
CC(C(=O)O)c1ccc2c(c1)[nH]c1ccc(Cl)cc12 (configuration not stated)	inactive	–
c1ccc2sc(SSc3nc4ccccc4s3)nc2c1	–	-0.548% [at 13.6 µM]
C=C/C=C/C=C/CCCCC	–	0.431% [at 13.6 µM]
CCCCCCOC(=O)c1ccccc1	inactive	–
O=C1CCc2ccc(OCCCCN3CCN(c4cccc(Cl)c4Cl)CC3)cc2N1	inactive	–
O=C(O)CCCCCCCCCCCBr	inactive	–
CC(=O)OCC=C(C)C	inactive	–
NC1=NCC2c3ccccc3Cc3ccccc3N12 (configuration not stated)	inactive	–

Experiment: p53 small molecule agonists, cell-based qHTS assay with human liver microsomes: qHTS cell viability counter screen (AID 1963579); also: nearly all actives have a fitted effect of over 45% in size; also: potency is read from the fitted curve at half-maximal effect
Conditions: p53RE-bla HCT-116 viability, ATP luminescence, 16 h, HLM; series mostly up to 66 µM
Outline: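 Metabolic activation used human liver microsomes and NADPH, both 0.5 mg/mL final, over 16 hours at 37 C on p53RE-bla cells (4,000/well). Cytotoxicity measured by CellTiter-Glo luminescence, 30 min at room temperature.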

SMILES	Potency	activity change, negative = cytotoxicity
CC(C)=CC(C)(C)C	inactive	–
CCCC/C=C/CCCCO	inactive	–
C[C@H](CS)C(=O)N1CCC[C@H]1C(=O)O	inactive	–
C/C=C1\[C@H]2C=C(C)C[C@]1(N)c1ccc(=O)[nH]c1C2	inactive	–
C[C@@H]1C[C@H]2O[C@@]3(O[C@@H]2C(C)(C)O)[C@H](O)[C@@]2(C)[C@@H]4CC[C@H]5C(C)(C)[C@@H](O[C@@H]6OC[C@@H](O)[C@H](O)[C@H]6O)CC[C@@]56C[C@@]46CC[C@]2(C)[C@@H]13	inactive	–
CCCCCC(C)OC(=O)COc1ccc(Cl)c2cccnc12 (configuration not stated)	inactive	–
Cc1ccccc1N=Nc1ccc(N=Nc2c(O)ccc3ccccc23)c(C)c1	inactive	–
Brc1c(NC2=NCCN2)ccc2nccnc12	inactive	–
CC1CN(c2ccccc2)NC1=O (configuration not stated)	inactive	–
O=C(NCC(O)CO)c1c(I)c(C(=O)NCC(O)CO)c(I)c(N(CCO)C(=O)CO)c1I (configuration not stated)	inactive	–
O=[N+]([O-])c1ccc2ncccc2c1	inactive	–
Oc1ccc(C2(c3ccc(O)c(C4CCCCC4)c3)CCCCC2)cc1C1CCCCC1	20.4 µM (active)	–
Cc1cc(-c2ccc(N=Nc3cc(S(=O)(=O)O)c4ccccc4c3N)c(C)c2)ccc1N=Nc1cc(S(=O)(=O)O)c2ccccc2c1N	inactive	–
CCN(CC)CC	inactive	–
CO	inactive	–
O=C(c1ccccc1)c1ccc(O)cc1O	inactive	–
COC(=O)/C=C/C(C)=C\C=C\C(C)=C\C=C\C=C(C)\C=C\C=C(C)\C=C\C(=O)O	inactive	–
C[C@H]1[C@H](NC(=O)/C(=N/OC(C)(C)C(=O)O)c2csc(N)n2)C(=O)N1S(=O)(=O)O (stereo in doubt)	inactive	–
Oc1ccc2ccccc2c1	inactive	–
CCOC(=O)c1ccc(C2CCC(NC[C@H](O)COc3ccc(O)c(NS(C)(=O)=O)c3)CC2)cc1 (some centres not stated)	inactive	–

SMILES	Potency	activity change, negative = cytotoxicity
CCOC(=O)[C@@H](C)Oc1ccc(Oc2nc3ccc(Cl)cc3o2)cc1	inactive	–
COC(C(=O)O)c1ccccc1 (configuration not stated)	inactive	–
CS(=O)(=O)Nc1ccc([N+](=O)[O-])cc1Oc1ccccc1	inactive	–
CN(C)CC/C=C1\c2ccccc2COc2ccccc21	inactive	–
O=C(O)Cc1cc(I)c(Oc2ccc(O)c(I)c2)c(I)c1	inactive	–
Cn1c(N)nc2nc[nH]c2c1=O	inactive	–
Cc1c(Nc2ncccc2C(=O)O)cccc1C(F)(F)F	inactive	–
O=C(CS(=O)Cc1ccco1)NC/C=C\COc1cc(CN2CCCCC2)ccn1 (configuration not stated)	inactive	–
O=P(c1ccccc1)(c1ccccc1)c1ccccc1	inactive	–
Oc1ccc(N=Nc2ccccc2)cc1	inactive	–
O=S(c1cc(Cl)cc(Cl)c1O)c1cc(Cl)cc(Cl)c1O	inactive	–
CN(CCCN1c2ccccc2CCc2ccccc21)CC(=O)c1ccc(Cl)cc1	inactive	–
CC(C(=O)O)c1ccc2c(c1)[nH]c1ccc(Cl)cc12 (configuration not stated)	inactive	–
c1ccc2sc(SSc3nc4ccccc4s3)nc2c1	–	-2.64% [at 13.5 µM]
C=C/C=C/C=C/CCCCC	–	1.88% [at 13.5 µM]
CCCCCCOC(=O)c1ccccc1	inactive	–
O=C1CCc2ccc(OCCCCN3CCN(c4cccc(Cl)c4Cl)CC3)cc2N1	inactive	–
O=C(O)CCCCCCCCCCCBr	inactive	–
CC(=O)OCC=C(C)C	inactive	–
NC1=NCC2c3ccccc3Cc3ccccc3N12 (configuration not stated)	inactive	–
